According to PubChem BioAssay (NCATS):
Results filed as inconclusive are left out. Activity calls are given as the source filed them. Unless noted, calls come from the whole dose curve.

Legend:
[1] = qHTS drug screen for cell cycle checkpoint inhibitors in PARPi-resistant BRCA-mutant ovarian cancer cell lines. (AID 1963452); details: PEO1/OlaR viability, CellTiter-Glo luminescence, 96 h; for Z-AUC: stronger effect = lower value; note: potency is the fitted concentration of half-maximal effect
Outline: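 PEO1, PEO4 and PEO1/OlaR ovarian cancer cells, 600 per well, exposed 96 h at 37C to a dilution series. Viability read by CellTiter-Glo luminescence, normalized to DMSO and empty wells; activity summarized as Z-AUC.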

[2] = qHTS for identification of novel therapeutic agents for treatment of microphthalmiaassociated transcription factor (MiT) renal cell carcinoma (RCC) (AID 1963991); details: CellTiter-Glo, 48 h; for z-score: stronger effect = lower value; for Potency: active = Z-AUC below -0.8 in all three lines; note: potency is the fitted concentration of half-maximal effect
Outline: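 Three TFE3-fusion RCC cell lines (UOK109, UOK124, UOK145), 500 cells/well, were exposed to the 1912-compound MIPE 4.0 library for 48 hours at 37 C. Viability was read by CellTiter-Glo luminescence, normalised to DMSO (100%) and empty wells (0%), with 11-concentration curve fits.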

[3] = qHTS profiling for inhibitors of Plasmodium falciparum proliferation (AID 504749; active = well fitted inhibition curve with a large enough effect;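 note: 0% = DMSO vehicle and full inhibition = artemisinin control; nearly all actives have a fitted effect of over 60% in size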); details: P. falciparum in erythrocytes, SYBR Green DNA, 72 h
Outline: (§1)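 Readout was DNA-dye fluorescence from lysed cultures, ex 485/em 535 nm. Parasitized red cells had grown 72 h with compound; data scaled between 0.29 uM artemisinin and DMSO wells and corrected using vehicle-only plates.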

[4] = test system: 3D7; assay: as above; details: P. falciparum in erythrocytes, SYBR Green DNA, 72 h; series mostly up to 28.7 µM
Outline: as §1

[5] = test system: 7G8; assay: as above; details: P. falciparum in erythrocytes, SYBR Green DNA, 72 h; series mostly up to 28.7 µM
Outline: as §1

[6] = test system: AA1029; assay: as above; details: P. falciparum in erythrocytes, SYBR Green DNA, 72 h; series mostly up to 28.7 µM
Outline: as §1

[7] = test system: AS120; assay: as above; details: P. falciparum in erythrocytes, SYBR Green DNA, 72 h; series mostly up to 28.7 µM
Outline: as §1

[8] = measured here: PEO1 parental Z-AUC
[9] = TFE3-RCC UOK109 viability, measured here: UOK109 Z-AUC
[10] = TFE3-RCC viability, measured here: UOK124 Z-AUC
[11] = TFE3-RCC viability, measured here: UOK145 Z-AUC
[12] = at 28.7 µM (top of the series), parasite line A
[13] = at 28.7 µM (top of the series), parasite line B

CCN(CC)C(=S)SSC(=S)N(CC)CC
Z-AUC [1]: 0.318 (inactive)
Z-AUC [1, 8]: 0.214
Z-AUC ([1]; measured here: PEO4 Z-AUC): 0.454

CN(C)C(=O)[C@H](O)[C@H](Cc1ccccc1)NC(=O)c1cc2cc(Cl)ccc2[nH]1
Z-AUC [1]: -0.181 (inactive)
Z-AUC [1, 8]: 0.139
Z-AUC ([1]; measured here: PEO4 Z-AUC): -0.0271

CC(C)c1ccc2c(c1)c(SC(C)(C)C)c(CC(C)(C)C(=O)O)n2Cc1ccc(Cl)cc1
Z-AUC [1]: 1.24 (inactive)
Z-AUC [1, 8]: 0.791
Z-AUC ([1]; measured here: PEO4 Z-AUC): 0.661

Cc1cccc(CN2CCN(C(c3ccccc3)c3ccc(Cl)cc3)CC2)c1 (stereo not drawn)
Z-AUC [1]: -1.46 (inactive)
Z-AUC [1, 8]: -0.604
Z-AUC ([1]; measured here: PEO4 Z-AUC): -1

COc1cc(Nc2c(C#N)cnc3cc(OCCCN4CCN(C)CC4)c(OC)cc23)c(Cl)cc1Cl
Z-AUC [1]: 0.106 (inactive)
Z-AUC [1, 8]: 0.26
Z-AUC ([1]; measured here: PEO4 Z-AUC): 0.9

O=c1c(O)c(-c2ccc(O)cc2O)oc2cc(O)cc(O)c12
Z-AUC [1]: 1.32 (inactive)
Z-AUC [1, 8]: 1.13
Z-AUC ([1]; measured here: PEO4 Z-AUC): 1.21
z-score [2, 9]: 0.0602
z-score [2, 10]: 0.591
z-score [2, 11]: -0.0945

C[C@H](Cc1ccc(O)c(O)c1)[C@@H](C)Cc1ccc(O)c(O)c1
Z-AUC [1]: 1.18 (inactive)
Z-AUC [1, 8]: 0.707
Z-AUC ([1]; measured here: PEO4 Z-AUC): 0.729

Cc1ccc(Nc2nccc(N(C)c3ccc4c(C)n(C)nc4c3)n2)cc1S(N)(=O)=O
Z-AUC [1]: 1.07 (inactive)
Z-AUC [1, 8]: 0.627
Z-AUC ([1]; measured here: PEO4 Z-AUC): 0.955

Nc1nc(OCc2ccccc2)c2[nH]cnc2n1
Z-AUC [1]: 0.131 (inactive)
Z-AUC [1, 8]: 0.393
Z-AUC ([1]; measured here: PEO4 Z-AUC): 0.209

O=C(NOCC1CC1)c1ccc(F)c(F)c1Nc1ccc(I)cc1Cl
Z-AUC [1]: 0.682 (inactive)
Z-AUC [1, 8]: -0.295
Z-AUC ([1]; measured here: PEO4 Z-AUC): 0.149

NC(=NCc1ccccc1)NC(=O)c1nc(Cl)c(N)nc1N
Z-AUC [1]: -0.929 (inactive)
Z-AUC [1, 8]: -0.393
Z-AUC ([1]; measured here: PEO4 Z-AUC): -0.0693

O=C1NC(=O)C(c2ccccc2[N+](=O)[O-])=C1Nc1ccc(O)c(Cl)c1
Z-AUC [1]: 0.891 (inactive)
Z-AUC [1, 8]: 0.49
Z-AUC ([1]; measured here: PEO4 Z-AUC): 0.349

CCC1=C(C)CN(C(=O)NCCc2ccc(S(=O)(=O)NC(=O)NC3CCC(C)CC3)cc2)C1=O (stereo not drawn)
Z-AUC [1]: -0.196 (inactive)
Z-AUC [1, 8]: 0.246
Z-AUC ([1]; measured here: PEO4 Z-AUC): 0.144
z-score [2, 9]: 0.704
z-score [2, 10]: 0.513
z-score [2, 11]: 0.718
activity, negative = inhibition [3, 12]: 6.02% (inactive)
activity, negative = inhibition [3, 13]: 7.16% (inactive)
Potency [4]: inactive
Potency [5]: inactive
Potency [6]: inactive
Potency [7]: inactive

CN1C(C(=O)Nc2ccccn2)=C(O)c2sccc2S1(=O)=O
Z-AUC [1]: 1.5 (inactive)
Z-AUC [1, 8]: 1.16
Z-AUC ([1]; measured here: PEO4 Z-AUC): 1.02
z-score [2, 9]: 1.14
z-score [2, 10]: 0.504
z-score [2, 11]: 0.557
activity, negative = inhibition ([3]; at 12.8 µM (top of the series), parasite line A): -2.2% (inactive)
activity, negative = inhibition ([3]; at 12.8 µM (top of the series), parasite line B): -4.64% (inactive)
Potency [4]: inactive
Potency [5]: inactive
Potency [6]: inactive
Potency [7]: inactive

CCCOc1ccc2nc(NC(=O)OC)[nH]c2c1
Z-AUC [1]: -0.576 (inactive)
Z-AUC [1, 8]: -0.504
Z-AUC ([1]; measured here: PEO4 Z-AUC): -0.563
Potency ([2]; TFE3-RCC UOK109 viability): 7.43 nM (active)
z-score [2, 9]: -2.25
z-score [2, 10]: -3.82
z-score [2, 11]: -2.16
activity, negative = inhibition [3, 12]: -0.812% (inactive)
activity, negative = inhibition [3, 13]: 13.5% (inactive)
Potency [4]: inactive
Potency [5]: inactive
Potency [6]: inactive
Potency [7]: inactive

CC(=O)O[C@H]1C(=O)[C@@]2(C)C([C@H](OC(=O)c3ccccc3)[C@]3(O)C[C@H](OC(=O)[C@H](O)[C@@H](NC(=O)c4ccccc4)c4ccccc4)C(C)=C1C3(C)C)[C@]1(OC(C)=O)CO[C@@H]1C[C@@H]2O (stereo partly drawn)
Potency [1]: 7.8 nM (active)
Z-AUC [1, 8]: -2.74
Z-AUC ([1]; measured here: PEO4 Z-AUC): -3.15
Potency ([2]; TFE3-RCC UOK109 viability): 41.8 nM (active)
z-score [2, 9]: -1.4
z-score [2, 10]: -1.86
z-score [2, 11]: -1.46
